This is part of a sample that, as a whole, favours compounds with a hit. Of some 83,000 tested, about 20% had one in any assay.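 Percent growth is the endpoint: 0 to 100 indicates growth inhibition (40 means 60% inhibition), 0 means no net growth, and negative values indicate cell death.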 Values without a mark were called inactive. Calls of active or inactive are those of the source. Rule for the calls: active = growth percent below 10; inactive = the rest.

Some test systems named below: NCI-H23 lung; NCI-H226 lung; NCI-H322M lung; HOP-62 NSCLC; NCI-H460 lung; HOP-92 NSCLC; NCI-H522 lung; A549/ATCC NSCLC; 786-0 renal; COLO 205 colon; DU-145 prostate; K-562 leukemia; MALME-3M melanoma; MDA-MB-231 breast; RXF 393 renal; SF-268 CNS; SF-295 CNS; SF-539 CNS; UACC-257 melanoma; M14 melanoma.
Common to all, as to experiment: NCI-60 one-dose screen, 48 h (100 = growth as untreated, 0 = no growth, -100 = all killed)
Common to all, as to details: 10 µM unless noted

On to `O=C1c2c(c3c4ccccc4[nH]c3c3ccc4ccccc4c23)C(=O)N1CCN1CCOCC1`, for which the growth with NCI-H23 lung was 32.6%; in the assay on NCI-H226 lung it was 61.4%; with NCI-H322M lung, 51.8%; with HOP-62 NSCLC, 45.8%; in the assay on NCI-H460 lung, 2.17% (active); in the assay with HOP-92 NSCLC, 66.1%. In addition, the growth in the assay with NCI-H522 lung is 29.1%; in the assay with A549/ATCC NSCLC it was 28.8%; in the assay on 786-0 renal it was 52.5%; with COLO 205 colon, 55.5%; with DU-145 prostate, 39.7%; in the assay on K-562 leukemia, 10.9%. Further, the growth was 44.5% in the assay with MALME-3M melanoma; 69.5% in the assay with MDA-MB-231 breast; 18% in the assay on RXF 393 renal; 56.8% with SF-268 CNS; 29.1% in the assay with SF-295 CNS; 51.7% with SF-539 CNS. The results for the growth in the assay on UACC-257 melanoma and with M14 melanoma were 79.7% and 36.8%, respectively.

As to `CC(C)C1=NOC(=O)C1=Cc1cn(-c2ccccc2)nc1-c1ccc(F)cc1`, the growth is 95.6% with NCI-H23 lung; 93.7% in the assay with NCI-H226 lung; 94.9% in the assay with NCI-H322M lung; 90.1% in the assay on HOP-62 NSCLC; 76.8% in the assay with NCI-H460 lung; 89.8% in the assay on HOP-92 NSCLC. Further, the growth was 66.5% in the assay on NCI-H522 lung; 81.4% in the assay with A549/ATCC NSCLC; 77.4% in the assay on 786-0 renal; 94.4% in the assay on COLO 205 colon; 74% in the assay on DU-145 prostate; 29.2% in the assay with K-562 leukemia. The growth in the assay with MALME-3M melanoma was 90.8%; in the assay on MDA-MB-231 breast it was 98.1%; in the assay with RXF 393 renal, 82.2%; in the assay with SF-268 CNS, 91.2%; with SF-295 CNS, 95.5%; in the assay with SF-539 CNS, 89.6%. In addition, the growth with UACC-257 melanoma is 91%; in the assay on M14 melanoma, 67.4%.

Turning to `O=C(N/N=C/c1ccc(Cl)cc1)c1[nH]c2ccc(Cl)cc2c1-c1ccccc1`, the growth in the assay on NCI-H23 lung is 42.1%; in the assay with NCI-H226 lung, 10.9%; in the assay on NCI-H322M lung, 37.6%; with HOP-62 NSCLC it was 23.9%; in the assay on NCI-H460 lung it was 4.43% (active); in the assay on HOP-92 NSCLC, -7.26% (active). For the same molecule, the growth in the assay on NCI-H522 lung is -32% (active); in the assay on A549/ATCC NSCLC, 42.9%; in the assay with 786-0 renal, 22.1%; in the assay on COLO 205 colon, -72.4% (active); in the assay with DU-145 prostate, -2.5% (active); with K-562 leukemia it was 39.3%. Also, the growth in the assay on MALME-3M melanoma is 62.3%; in the assay on MDA-MB-231 breast it was 9.64% (active); in the assay on RXF 393 renal, 34.6%; in the assay with SF-268 CNS, 27.2%; with SF-295 CNS it was -24.1% (active); in the assay on SF-539 CNS it was -0.139% (active). Besides, the growth in the assay on UACC-257 melanoma was 59.9%; in the assay on M14 melanoma it was 20.2%.

As for `COc1ccc(-c2nc3cc(C(=O)NCc4ccccc4)ccc3n2C2CCCCC2)cc1`, the growth was 99.6% with NCI-H23 lung; 102% with NCI-H226 lung; 81% in the assay with NCI-H322M lung; 90.1% in the assay with HOP-62 NSCLC; 72.2% with NCI-H460 lung; 92.8% with HOP-92 NSCLC. Moreover, the growth in the assay on NCI-H522 lung is 76.8%; in the assay with A549/ATCC NSCLC it was 74%; in the assay on 786-0 renal, 70.8%; in the assay on COLO 205 colon it was 64.7%; in the assay on DU-145 prostate, 82.8%; in the assay with K-562 leukemia, 41.1%. Moreover, the growth with MALME-3M melanoma is 102%; with MDA-MB-231 breast, 77.5%; in the assay with RXF 393 renal, 90.2%; with SF-268 CNS, 79.4%; with SF-295 CNS, 51%; in the assay with SF-539 CNS it was 60.2%. Moreover, the growth in the assay on UACC-257 melanoma is 96.7%; in the assay with M14 melanoma, 78.1%.

As for `O=S(=O)(NCCNc1nccc(-c2c(-c3ccc(F)c(O)c3)nc3occn23)n1)c1ccc(Cl)cc1`, the growth in the assay with NCI-H23 lung is 80.3%; in the assay with NCI-H226 lung, 102%; with NCI-H322M lung, 97.1%; with HOP-62 NSCLC, 101%; with NCI-H460 lung it was 76.7%; in the assay on HOP-92 NSCLC, 70.4%. Also, the growth in the assay on NCI-H522 lung was 76.6%; with A549/ATCC NSCLC, 77.9%; with 786-0 renal, 109%; with COLO 205 colon it was 67.7%; with DU-145 prostate it was 90.9%; in the assay with K-562 leukemia, 73.8%. For the same molecule, the growth is 2.05% (active) in the assay with MALME-3M melanoma; 60% with MDA-MB-231 breast; 57.5% in the assay with RXF 393 renal; 80.5% in the assay with SF-268 CNS; 97.4% in the assay with SF-295 CNS; 102% with SF-539 CNS. In addition, the values for the growth in the assay with UACC-257 melanoma and with M14 melanoma were 41.6% and 26.6%, respectively.

Regarding `CN(/C(N)=N/N=C/c1c2ccccc2cc2ccccc12)C1CCCCC1`, the growth is 16.1% with NCI-H23 lung; 64.3% in the assay on NCI-H226 lung; 73.6% in the assay on NCI-H322M lung; 75.8% in the assay on HOP-62 NSCLC; 43.6% in the assay with NCI-H460 lung; -5.84% (active) in the assay on HOP-92 NSCLC. The growth was 40.9% in the assay on NCI-H522 lung; 43.4% with A549/ATCC NSCLC; 49.5% in the assay on 786-0 renal; -55.5% (active) with COLO 205 colon; 57.6% in the assay with DU-145 prostate; 12.9% in the assay with K-562 leukemia. Moreover, the growth with MALME-3M melanoma is 39.8%; in the assay on MDA-MB-231 breast, 59.9%; with RXF 393 renal, 48.1%; in the assay on SF-268 CNS, 72.4%; with SF-295 CNS, 45.7%; in the assay on SF-539 CNS, 73.9%. Further, the growth in the assay with UACC-257 melanoma was 64.3%; in the assay on M14 melanoma, 37.7%.

In the case of `COCCn1cc(-c2nc(-c3cc4cccnc4[nH]3)cs2)c2cc(OC)ccc21`, the growth is 8.67% (active) with NCI-H23 lung; 28.8% in the assay on NCI-H226 lung; 21.2% in the assay with NCI-H322M lung; 13.4% with HOP-62 NSCLC; 7.21% (active) in the assay with NCI-H460 lung; 4.04% (active) in the assay with HOP-92 NSCLC. Besides, the growth is 41.6% with NCI-H522 lung; 24.8% in the assay with A549/ATCC NSCLC; 28.5% in the assay on 786-0 renal; 49.4% in the assay on COLO 205 colon; 40.9% in the assay on DU-145 prostate; 6.65% (active) in the assay on K-562 leukemia. Moreover, the growth is 73.9% in the assay on MALME-3M melanoma; 2.87% (active) in the assay on MDA-MB-231 breast; 23.2% with RXF 393 renal; 44.9% with SF-268 CNS; 14.6% in the assay with SF-295 CNS; 30.8% with SF-539 CNS. For the same molecule, the growth was 30.6% in the assay with UACC-257 melanoma and 37.6% in the assay on M14 melanoma.

Turning to `O=S(=O)(Nc1ccc(Cl)c(C(F)(F)F)c1)c1ccc(-c2cnc(C3CC3)o2)cc1`, the growth is 20.4% in the assay on NCI-H23 lung; 46.7% in the assay with NCI-H226 lung; 44.4% in the assay on NCI-H322M lung; 12.2% with HOP-62 NSCLC; 7.09% (active) with NCI-H460 lung; -18.5% (active) in the assay with HOP-92 NSCLC. The growth with NCI-H522 lung is -1.8% (active); in the assay with A549/ATCC NSCLC, 8.92% (active); in the assay with 786-0 renal, 25.9%; in the assay on COLO 205 colon it was 2.71% (active); with DU-145 prostate, 15.5%; in the assay with K-562 leukemia it was 5.12% (active). The growth in the assay on MALME-3M melanoma is 28.7%; in the assay on MDA-MB-231 breast, 15.6%; in the assay with RXF 393 renal it was 8.55% (active); in the assay on SF-268 CNS it was 13.7%; in the assay with SF-295 CNS, 22.2%; with SF-539 CNS it was -35.8% (active). The growth was -0.635% (active) in the assay with UACC-257 melanoma and 10.9% in the assay on M14 melanoma.

(Values after PubChem BioAssay (NCI).)
